# Assay results reported in PubChem BioAssay (EPA / NIEHS).
# Calls of active or inactive are those of the source. Rule for the calls: active = hit-call score of the fitted dose curve at least 0.9, where 1 is the maximum; inactive = score below 0.9.
# What was measured:
# Conditions in all cases: mRNA level, 48 h; actives raise or lower the signal
# [1] = read-out: Tumor necrosis factor receptor superfamily member 6 (Homo sapiens) (UniProt P25445); assay: LTEA_HepaRG_FAS: Life Technologies and Expression Analysis (LTEA) Assay for Fas cell surface death receptor (FAS) using HepaRG (AID 2283447)
# Procedure, shortened: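 FAS transcript level was measured by TaqMan qRT-PCR against three housekeeping genes after 48 h chemical exposure. Cells were HepaRG, 0.5% DMSO vehicle, with a top concentration of 100 uM and half-log dilutions over eight points, in duplicate.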
# [2] = read-out: Fatty acid synthase (Homo sapiens) (UniProt P49327); assay: LTEA_HepaRG_FASN: Life Technologies and Expression Analysis (LTEA) Assay for Fatty Acid Synthase (FASN) using HepaRG (AID 2283448);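 for AC50: differentiated human HepaRG liver cells in serum-free induction medium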
# Procedure, shortened: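 Transcript-level assay: HepaRG liver cells are treated for 48 h across an eight-point range topping at 100 uM, and FASN mRNA, normalized to three housekeeping genes, is compared with DMSO controls in both directions.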
# [3] = read-out: Cyclin D2 (CCND2), CCND2 (gene 894); assay: LTEA_HepaRG_CCND2: Life Technologies and Expression Analysis (LTEA) Assay for Cyclin D2 (CCND2) using HepaRG (AID 2283449)
# Procedure, shortened: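 Read-out is CCND2 mRNA level measured by qRT-PCR in human HepaRG liver cells and normalised to three housekeeping genes. Chemicals were applied for 48 h at up to 100 uM, with gain or loss fitted relative to 0.5% DMSO.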
# [4] = read-out: Cyclin Dependent Kinase Inhibitor 1A (CDKN1A), CDKN1A (gene 1026); assay: LTEA_HepaRG_CDKN1A: Life Technologies and Expression Analysis (LTEA) Assay for Cyclin Dependent Kinase Inhibitor 1A (CDKN1A) using HepaRG (AID 2283450)
# Procedure, shortened: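 HepaRG, 48 h dosing, 8-pt half-log series from 100 uM top, 0.5% DMSO vehicle, duplicates. Readout: TaqMan qRT-PCR of CDKN1A transcript, housekeeping-normalized (ACTB, GAPDH, POLR2A). Up/down curve fit relative to DMSO.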
# [5] = read-out: Cyclin D1 (CCND1), CCND1 (gene 595); assay: LTEA_HepaRG_CCND1: Life Technologies and Expression Analysis (LTEA) Assay for Cyclin D1 (CCND1) using HepaRG (AID 2283451);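 for AC50: differentiated human HepaRG liver cells in serum-free induction medium; TaqMan qRT-PCR transcript level normalised to ACTB GAPDH and POLR2A housekeeping genes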
# Procedure, shortened: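 qRT-PCR (Fluidigm 96.96 array) read-out of transcript level, housekeeping-normalized (ACTB/GAPDH/POLR2A). HepaRG cells, 48 h chemical exposure, 8-point half-log series from 100 uM, 0.5% DMSO vehicle; gain or loss relative to DMSO baseline.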
# [6] = read-out: catalase (CAT), CAT (gene 847); assay: LTEA_HepaRG_CAT: Life Technologies and Expression Analysis (LTEA) Assay for catalase (CAT) using HepaRG (AID 2283452)
# Procedure, shortened: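 Expression of CAT was quantified by TaqMan qRT-PCR with ACTB/GAPDH/POLR2A normalization after 48 h chemical exposure of HepaRG. Eight-point half-log series, top 100 uM, in 0.5% DMSO; gain or loss fitted against vehicle.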
# [7] = read-out: flavin-containing dimethylaniline monooxygenases 3 (FMO3), FMO3 (gene 2328); assay: LTEA_HepaRG_FMO3: Life Technologies and Expression Analysis (LTEA) Assay for flavin-containing dimethylaniline monooxygenases 3 (FMO3) using HepaRG (AID 2283453);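 for AC50: differentiated human HepaRG liver cells in serum-free induction medium; FMO3 transcript by TaqMan qRT-PCR normalized to ACTB GAPDH and POLR2A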
# Procedure, shortened: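 HepaRG, 48 h exposure, 8-pt half-log series from 100 uM, 0.5% DMSO vehicle, duplicates; FMO3 transcript by Fluidigm TaqMan qRT-PCR, housekeeping-normalized; gain/loss fit vs DMSO.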
# [8] = read-out: Cytochrome P450 (CYP1A1), CYP1A1 (gene 1543); assay: LTEA_HepaRG_CYP1A1: Life Technologies and Expression Analysis (LTEA) Assay for Cytochrome P450 (CYP1A1) using HepaRG (AID 2283454)
# Procedure, shortened: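 qRT-PCR read-out: CYP1A1 transcript normalized to three housekeeping genes, fitted bidirectionally against 0.5% DMSO vehicle baseline. Human HepaRG cells, 48 h chemical exposure, 8-point half-log series topping at 100 uM.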
# [9] = read-out: CFLAR gene, CFLAR (gene 8837); assay: LTEA_HepaRG_CFLAR: Life Technologies and Expression Analysis (LTEA) Assay for CFLAR gene using HepaRG (AID 2283455)
# Procedure, shortened: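 HepaRG, 48 h exposure, 8-pt conc-response (100 uM top, half-log), 0.5% DMSO vehicle, duplicates. CFLAR expression by qRT-PCR; ACTB/GAPDH/POLR2A normalization; gain or loss fit vs DMSO baseline.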
# [10] = read-out: growth arrest and DNA damage 45 (GADD45A), GADD45A (gene 1647); assay: LTEA_HepaRG_GADD45A: Life Technologies and Expression Analysis (LTEA) Assay for growth arrest and DNA damage 45 (GADD45A) using HepaRG (AID 2283458)
# Procedure, shortened: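 Human HepaRG liver cells are treated in duplicate for 48 h with chemicals in 0.5% DMSO, highest concentration 100 uM. Expression is read by qRT-PCR and analyzed in both directions against vehicle.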
# [11] = read-out: Forkhead box O3 (FOXO3), FOXO3 (gene 2309); assay: LTEA_HepaRG_FOXO3: Life Technologies and Expression Analysis (LTEA) Assay for Forkhead box O3 (FOXO3) using HepaRG (AID 2283459)
# Procedure, shortened: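 HepaRG, 48 h post-dose; 8 conc., half-log from 100 uM, 0.5% DMSO, duplicates; serum-free induction medium. Readout: FOXO3 mRNA, TaqMan qRT-PCR, housekeeping-normalized. Bidirectional curve fit vs DMSO baseline.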
# [12] = read-out: Forkhead box O1 (FOXO1), FOXO1 (gene 2308); assay: LTEA_HepaRG_FOXO1: Life Technologies and Expression Analysis (LTEA) Assay for Forkhead box O1 (FOXO1) using HepaRG (AID 2283456)
# Procedure, shortened: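 Readout is FOXO1 transcript level by multiplexed qRT-PCR against three housekeeping genes, curve-fitted in both directions relative to 0.5% DMSO vehicle. Human HepaRG cultures received chemicals for 48 h, up to 100 uM in half-log steps.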
# Sequence of Fatty acid synthase (Homo sapiens) (P49327 whole entry, looked up): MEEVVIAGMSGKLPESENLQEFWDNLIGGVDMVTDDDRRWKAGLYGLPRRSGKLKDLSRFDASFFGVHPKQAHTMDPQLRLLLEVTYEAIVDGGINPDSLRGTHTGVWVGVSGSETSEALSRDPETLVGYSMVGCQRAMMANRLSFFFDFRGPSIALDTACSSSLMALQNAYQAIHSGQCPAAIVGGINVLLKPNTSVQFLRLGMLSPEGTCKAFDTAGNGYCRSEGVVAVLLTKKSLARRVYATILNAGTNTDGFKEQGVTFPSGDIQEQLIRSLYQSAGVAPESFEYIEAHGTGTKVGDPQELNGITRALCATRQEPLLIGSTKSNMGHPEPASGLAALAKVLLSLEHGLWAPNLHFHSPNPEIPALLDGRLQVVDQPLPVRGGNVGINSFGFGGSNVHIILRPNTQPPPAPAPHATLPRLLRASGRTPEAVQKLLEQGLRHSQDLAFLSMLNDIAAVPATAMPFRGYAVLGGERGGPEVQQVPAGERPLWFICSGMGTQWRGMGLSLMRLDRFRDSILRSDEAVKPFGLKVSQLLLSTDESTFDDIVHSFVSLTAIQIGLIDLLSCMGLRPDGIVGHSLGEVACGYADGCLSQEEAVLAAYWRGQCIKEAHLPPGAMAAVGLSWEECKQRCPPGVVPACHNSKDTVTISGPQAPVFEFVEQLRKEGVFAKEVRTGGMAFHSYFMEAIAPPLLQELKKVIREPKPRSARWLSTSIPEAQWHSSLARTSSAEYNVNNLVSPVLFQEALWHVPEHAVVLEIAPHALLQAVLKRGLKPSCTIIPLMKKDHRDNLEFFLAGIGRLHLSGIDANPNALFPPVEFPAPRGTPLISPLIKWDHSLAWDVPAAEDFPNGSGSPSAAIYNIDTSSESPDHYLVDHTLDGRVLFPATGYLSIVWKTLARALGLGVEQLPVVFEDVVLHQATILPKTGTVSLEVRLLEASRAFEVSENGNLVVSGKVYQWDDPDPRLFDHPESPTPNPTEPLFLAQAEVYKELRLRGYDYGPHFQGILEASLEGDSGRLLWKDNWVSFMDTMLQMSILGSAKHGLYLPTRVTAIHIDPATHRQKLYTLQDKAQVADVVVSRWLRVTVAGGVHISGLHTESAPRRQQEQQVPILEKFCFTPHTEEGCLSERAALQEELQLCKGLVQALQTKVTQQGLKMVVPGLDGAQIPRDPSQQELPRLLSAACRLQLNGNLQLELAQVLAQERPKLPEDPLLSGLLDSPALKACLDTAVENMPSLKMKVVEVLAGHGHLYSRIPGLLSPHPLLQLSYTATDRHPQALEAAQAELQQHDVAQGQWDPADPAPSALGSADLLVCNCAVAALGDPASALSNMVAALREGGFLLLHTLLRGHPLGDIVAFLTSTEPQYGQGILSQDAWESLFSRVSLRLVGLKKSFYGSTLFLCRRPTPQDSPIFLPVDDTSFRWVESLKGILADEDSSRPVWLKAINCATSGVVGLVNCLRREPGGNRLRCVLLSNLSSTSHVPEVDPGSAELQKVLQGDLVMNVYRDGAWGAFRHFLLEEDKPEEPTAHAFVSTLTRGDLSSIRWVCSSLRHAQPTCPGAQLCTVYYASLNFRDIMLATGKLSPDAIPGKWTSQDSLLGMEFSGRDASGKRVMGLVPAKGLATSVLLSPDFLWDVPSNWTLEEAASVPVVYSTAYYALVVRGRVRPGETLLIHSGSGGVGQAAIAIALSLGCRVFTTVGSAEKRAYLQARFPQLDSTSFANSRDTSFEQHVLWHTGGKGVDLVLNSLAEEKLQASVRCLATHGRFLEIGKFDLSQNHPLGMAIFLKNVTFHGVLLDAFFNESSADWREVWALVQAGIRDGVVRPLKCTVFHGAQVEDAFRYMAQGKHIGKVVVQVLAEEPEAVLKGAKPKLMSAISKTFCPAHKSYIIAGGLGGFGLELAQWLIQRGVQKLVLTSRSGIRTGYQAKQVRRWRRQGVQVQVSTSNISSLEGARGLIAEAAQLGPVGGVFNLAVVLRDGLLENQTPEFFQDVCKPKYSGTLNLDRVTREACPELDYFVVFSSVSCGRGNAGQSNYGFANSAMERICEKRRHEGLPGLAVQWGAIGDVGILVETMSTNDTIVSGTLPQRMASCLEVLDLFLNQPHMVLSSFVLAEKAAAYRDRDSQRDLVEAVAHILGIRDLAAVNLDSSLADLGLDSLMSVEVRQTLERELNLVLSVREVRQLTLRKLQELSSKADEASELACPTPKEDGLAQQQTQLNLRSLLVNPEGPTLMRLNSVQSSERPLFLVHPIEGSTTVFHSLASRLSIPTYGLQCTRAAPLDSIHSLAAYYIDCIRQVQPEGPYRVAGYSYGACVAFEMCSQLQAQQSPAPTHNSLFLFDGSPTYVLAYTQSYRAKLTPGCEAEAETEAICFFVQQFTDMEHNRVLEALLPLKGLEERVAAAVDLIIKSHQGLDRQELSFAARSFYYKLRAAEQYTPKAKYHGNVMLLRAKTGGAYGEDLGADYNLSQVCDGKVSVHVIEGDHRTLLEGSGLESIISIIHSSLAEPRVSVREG
structure (smiles),measurement,setting,value
CS(=O)(=O)NC(=O)c1cc(Oc2ccc(C(F)(F)F)cc2Cl)ccc1[N+](=O)[O-],outcome,[1],inactive
same,outcome,[2],inactive
same,outcome,[3],inactive
same,outcome,[4],inactive
same,outcome,[5],inactive
same,outcome,[6],inactive
same,outcome,[7],inactive
same,AC50,[8],39.3 µM (active)
same,outcome,[9],inactive
same,outcome,[10],inactive
same,outcome,[11],inactive
Cc1ccc(N)cc1,outcome,[1],inactive
same,outcome,[2],inactive
same,outcome,[3],inactive
same,outcome,[4],inactive
same,outcome,[5],inactive
same,outcome,[6],inactive
same,outcome,[7],inactive
same,outcome,[8],inactive
same,outcome,[9],inactive
same,outcome,[12],inactive
same,outcome,[10],inactive
same,outcome,[11],inactive
CO[C@@H]1[C@H](OC(=O)NC(=O)CCl)CC[C@]2(CO2)[C@H]1[C@@]1(C)O[C@@H]1CC=C(C)C,outcome,[1],inactive
same,outcome,[2],inactive
same,outcome,[3],inactive
same,outcome,[4],inactive
same,outcome,[6],inactive
same,outcome,[7],inactive
same,AC50,[8],16 µM (active)
same,outcome,[9],inactive
same,outcome,[10],inactive
same,outcome,[11],inactive
c1ccc2c(c1)oc1ccccc12,outcome,[1],inactive
same,outcome,[2],inactive
same,outcome,[4],inactive
same,outcome,[5],inactive
same,outcome,[6],inactive
same,outcome,[7],inactive
same,AC50,[8],50 µM (active)
same,outcome,[9],inactive
same,outcome,[12],inactive
same,outcome,[10],inactive
same,outcome,[11],inactive
COC(=O)Nc1nc2ccccc2[nH]1,outcome,[1],inactive
same,outcome,[2],inactive
same,outcome,[4],inactive
same,outcome,[6],inactive
same,outcome,[7],inactive
same,AC50,[8],24.7 µM (active)
same,outcome,[9],inactive
same,outcome,[10],inactive
same,outcome,[11],inactive
[O-][Cl+]O,outcome,[2],inactive
same,outcome,[4],inactive
same,outcome,[6],inactive
same,outcome,[7],inactive
same,outcome,[8],inactive
same,outcome,[9],inactive
same,outcome,[12],inactive
same,outcome,[10],inactive
same,outcome,[11],inactive
O=C(N[C@H](c1ccccc1)[C@@H]1CN2CCC1CC2)c1c(Cl)ccc(C(F)(F)F)c1Cl,outcome,[1],inactive
same,AC50,[2],76.8 µM (active)
same,outcome,[3],inactive
same,outcome,[4],inactive
same,AC50,[6],68.5 µM (active)
same,AC50,[7],65.9 µM (active)
same,AC50,[8],11 µM (active)
same,AC50,[9],82.4 µM (active)
same,AC50,[10],46.2 µM (active)
same,outcome,[11],inactive
CN(C)C(=O)Nc1ccc(Cl)cc1,outcome,[1],inactive
same,outcome,[2],inactive
same,outcome,[4],inactive
same,outcome,[5],inactive
same,outcome,[6],inactive
same,outcome,[7],inactive
same,AC50,[8],38 µM (active)
same,outcome,[9],inactive
same,outcome,[10],inactive
same,outcome,[11],inactive
C=CCc1ccc2c(c1)OCO2,outcome,[1],inactive
same,outcome,[2],inactive
same,outcome,[3],inactive
same,outcome,[4],inactive
same,outcome,[6],inactive
same,outcome,[7],inactive
same,AC50,[8],50 µM (active)
same,outcome,[9],inactive
same,outcome,[10],inactive
same,outcome,[11],inactive
CC(C)COC(=O)c1ccccc1C(=O)OCC(C)C,outcome,[1],inactive
same,outcome,[2],inactive
same,outcome,[3],inactive
same,outcome,[4],inactive
same,outcome,[6],inactive
same,outcome,[7],inactive
same,AC50,[8],59.1 µM (active)
same,outcome,[9],inactive
same,outcome,[10],inactive
same,outcome,[11],inactive
CC(C)(OOC(C)(C)c1ccccc1)c1ccccc1,outcome,[1],inactive
same,outcome,[2],inactive
same,outcome,[4],inactive
same,outcome,[6],inactive
same,outcome,[7],inactive
same,AC50,[8],50 µM (active)
same,outcome,[9],inactive
same,outcome,[10],inactive
same,outcome,[11],inactive
Nc1cc(Cl)cc(C(=O)O)c1Cl,outcome,[1],inactive
same,outcome,[2],inactive
same,outcome,[3],inactive
same,outcome,[4],inactive
same,outcome,[6],inactive
same,outcome,[7],inactive
same,AC50,[8],63.4 µM (active)
same,outcome,[9],inactive
same,outcome,[10],inactive
same,outcome,[11],inactive
CC(O)CCO (stereo not given),outcome,[1],inactive
same,outcome,[2],inactive
same,outcome,[4],inactive
same,outcome,[5],inactive
same,outcome,[6],inactive
same,outcome,[7],inactive
same,outcome,[8],inactive
same,outcome,[9],inactive
same,outcome,[10],inactive
same,outcome,[11],inactive
CC(C)(C)OOC(=O)c1ccccc1,outcome,[1],inactive
same,outcome,[2],inactive
same,outcome,[4],inactive
same,outcome,[6],inactive
same,outcome,[7],inactive
same,AC50,[8],83.2 µM (active)
same,outcome,[9],inactive
same,outcome,[10],inactive
same,outcome,[11],inactive
CCC[CH2][Sn]([Cl])([CH2]CCC)[CH2]CCC,AC50,[2],2.86 µM (active)
same,AC50,[4],88.1 µM (active)
same,AC50,[5],81.2 µM (active)
same,AC50,[6],1.66 µM (active)
same,AC50,[7],2.31 µM (active)
same,AC50,[8],2.35 µM (active)
same,AC50,[9],4.12 µM (active)
same,AC50,[12],18.8 µM (active)
same,AC50,[10],50 µM (active)
same,outcome,[11],inactive
